Results reported in PubChem BioAssay AID463173 (ICCB-Longwood Screening Facility, Harvard Medical School, 2010).
The whole screen tested about 52,000 compounds, of which about 4,300 (8.3%) were called active. Many of the other results were omitted from the sample, so actives are more common in it than they were. A number with no mark means an inactive call. No stated cut-off is given here; in the data, active means survival mostly below about 52% (no sharp cut-off); inactive means mostly above about 56%.

These compounds were tested on DeltatarO mutant (assay: growth inhibition of S. aureus wild type versus tarO mutant, primary screen, teichoic acid synthesis inhibitors, RN4220, OD600 (AID 463173)). Settings: OD600, 18 h, hits give low values, concentration not given here.

SMILES | survival
CC(C)(C)c1ccc(C(=O)Nc2ccc(Cl)cc2C(=O)c2ccccc2)cc1 | 6% (active)
Cc1ccccc1-n1c(/C=C/c2c(C)[nH]c3ccccc23)nc2ccccc2c1=O | 18% (active)
Cc1cccc(-n2c(/C=C\c3cccc(Br)c3)nc3ccccc3c2=O)c1 | 113%
CC(c1ccccc1)n1cncc1C(=O)N1CCCC1=O (stereo not drawn) | 87%
CCc1ccc(NC(=O)c2cccn(Cc3cccc([N+](=O)[O-])c3)c2=O)cc1 | 89%
Cc1ccc(-n2c(/C=C/c3cc(Br)cs3)nc3ccccc3c2=O)cc1C | 71%
Cc1ccc(Cn2cccc(C(=O)Nc3cc([N+](=O)[O-])ccc3C)c2=O)cc1 | 82%
CCc1cccc(NC(=O)CN2C(=O)CN=C(c3ccccc3F)c3cc(Cl)ccc32)c1 | 94%
COc1cccc(/C=C/c2nc3ccccc3c(=O)n2-c2ccc(Cl)cc2)c1OC | 88%
O=C(Cn1cc(C(=O)c2ccccc2)c2ccccc21)Nc1ccc(Br)cc1 | 48%
COc1cccc(-n2c(/C=C/c3ccccc3O)nc3ccccc3c2=O)c1 | 4% (active)
Cc1cccc(OC(C)C(=O)NCC2(N(C)C)CCCCC2)c1C (stereo not drawn) | 92%
CC(N)Cc1cn(Cc2ccccc2)c2ccccc12 (stereo not drawn) | 112%
Cc1cc(C)cc(OCC(=O)Nc2ccc(Cl)cc2C(=O)c2ccccc2)c1 | 82%
CCSc1nnc(NC(=O)c2cccn(Cc3ccc(Cl)cc3)c2=O)s1 | 73%
Cc1cccnc1-n1c(C)nc2ccccc2c1=O | 76%
Cn1c(=O)n(C)c2cc(CNCCc3ccccc3F)ccc21 | 68%
COc1cccc(NC(=O)Cn2cc(C(=O)c3ccccc3)c3ccccc32)c1 | 47%
O=C(COc1ccccc1[N+](=O)[O-])N1CCN(CCc2ccncc2)CC1 | 90%
O=C(COc1ccc(Cl)cc1)Nc1ccc(Cl)cc1C(=O)c1ccccc1 | 83%
CCCSc1nc2ccccc2c(=O)n1-c1ccccc1OC | -2% (active)
CCOc1ccccc1CN(CCc1ccc2c(c1)OCO2)Cc1ccc(CC)cc1 | 111%
O=C1CC(=O)N(C2CCCCC2)C(=O)N1 | 77%
Cc1ccc(-c2nc(CN3C(=O)CN=C(c4ccccc4)c4ccccc43)c(C)o2)cc1 | 49%
CN1C(=O)C(Cc2cccs2)C(=O)N(C)C1=O | 80%

SMILES | survival
OC1CCNC2CCCCC12 (stereo not drawn) | 94%
N#Cc1cccc(NC(=O)CSc2nc3c(cc2C#N)N2CCC3CC2)c1 | 88%
CN1C2CCC1CC(OC(=O)C1(c3ccccc3)CCCC1)C2 (stereo not drawn) | 116%
Cc1cccc(C)c1OCC(=O)Nc1ccc(Cl)cc1C(=O)c1ccccc1 | 17% (active)
CCNCC1(c2ccc(OC)c(OC)c2)CCCC1 | 94%
Cc1ccc(-n2c(/C=C\c3ccc(F)cc3)nc3ccccc3c2=O)cc1Cl | 90%
CC(=O)c1ccc(NC(=O)c2sc3nc4c(cc3c2N)N2CCC4CC2)cc1 | 98%
CC1=CC(=O)C2=C(C)CC(O)C3C(C)C(=O)OC3C12 (stereo not drawn) | 100%
CC1CC(=O)C2CCCCC2N1 (stereo not drawn) | 84%
O=S1(=O)N(Cc2ccccc2)CCCN1Cc1cccc(Cl)c1 | 71%
COc1cccc(-n2c(/C=C/c3cccc(C)c3)nc3ccccc3c2=O)c1 | 0% (active)
CSc1nc2ccccc2c(=O)n1-c1ccccc1C | 95%
CC(=O)Nc1c(O)[nH]c(=S)[nH]c1=O | 103%
COc1ccc(NC(=O)CN2C(=O)CN=C(c3ccccc3)c3ccccc32)c(OC)c1 | 99%
COc1ccc(-c2nc(CN3C(=O)CN=C(c4ccccc4)c4ccccc43)c(C)o2)cc1 | 84%
CC(C)c1ccc(OCC(=O)N2CCN(CCc3ccncc3)CC2)cc1 | 44% (active)
O=C(Nc1ccc(Br)cc1C(=O)c1ccccc1)c1ccccc1 | -1% (active)
O=C(COc1ccc(Br)cc1)Nc1ccc(Cl)cc1C(=O)c1ccccc1 | 83%
CC(C)C(=O)N1N=C(c2cccnc2)CC1(O)C(F)(F)F (stereo not drawn) | 66%
Cn1cc(/C=C/c2nc3ccccc3c(=O)n2-c2ccccc2)c2ccccc21 | 77%
Cc1ccc(-n2c(/C=C/c3ccccc3)nc3ccccc3c2=O)cc1C | 78%
Cc1c(/C(CC(C)C)=N/O)c2ccccc2n1C | 79%
O=C(CNC1CCCCC1)N1CCC2(CC1)OCCO2 | 116%
Cc1cccc(NC(=O)Cn2cc(C(=O)c3ccccc3)c3ccccc32)c1 | 130%
CSc1ccc(CN2CCN(C(=O)COc3cccc(C)c3)CC2)cc1 | 84%

SMILES | survival
Cc1cccc(CSc2nc3c(cc2C#N)CN(C)CC3)c1 | 101%
COc1ccc(NC(=O)CN2C(=O)C(C)N=C(c3ccccc3)c3ccccc32)cc1OC (stereo not drawn) | 116%
CCCCc1nc2ccccc2c(=O)n1-c1cccc(OC)c1 | 119%
O=C(Nc1ccc(F)c(Cl)c1)N(Cc1ccc2c(c1)OCO2)C1CCN(Cc2ccccc2)CC1 | 68%
CCc1ccc(-n2nc(C)c3c2NC(=O)CSC3c2ccccc2C)cc1 (stereo not drawn) | 57%
Cc1cccc(-n2c(CC3C(=O)Nc4ccc(C)cc43)nc3ccccc3c2=O)c1 (stereo not drawn) | 34% (active)
CCc1ccc(-n2nc(C)c3c2NC(=O)CSC3c2ccc(C(=O)OC)cc2)cc1 (stereo not drawn) | 64%
Cc1ccc(-n2c(/C=C/c3cccc(C(F)(F)F)c3)nc3ccccc3c2=O)cc1 | 72%
CCN(CC)CCSc1nc2ccccc2c(=O)n1-c1ccc(Cl)cc1 | 148%
COc1ccccc1NC(=O)N(Cc1ccc2c(c1)OCO2)C1CCN(Cc2ccccc2)CC1 | 88%
O=C(Nc1ccon1)c1cccn(Cc2cccc([N+](=O)[O-])c2)c1=O | 102%
Cc1cccc(-n2c(/C=C/c3c[nH]c4ccccc34)nc3ccccc3c2=O)c1 | 26% (active)
COc1ccc(N=C2SCCCN2C)cc1 | 99%
COc1ccc(Br)cc1CN1CCN(C(=O)Cc2ccccc2)CC1 | 73%
COc1ccc(C=C2C(=O)NC(=S)NC2=O)cc1 | 96%
O=C1CC(c2cccnc2)Nc2ccc3ccccc3c21 (stereo not drawn) | 86%
Cc1cc(OCC(=O)N2CCN(CCc3ccncc3)CC2)cc(C)c1Cl | 57% (active)
CN1CCN(Cc2cn3ccccc3n2)CC1 | 104%
Cc1ccc(OCC(=O)N2CCN(CCc3ccncc3)CC2)cc1 | 86%
CCN1CCN(Cc2nnnn2C(C)(C)C)CC1 | 100%
Cc1ccccc1-n1nc(C)c2c1NC(=O)CSC2c1ccccc1C(F)(F)F (stereo not drawn) | 39% (active)
CCC(C)N1CCN(Cc2cc(OC)c(OC)cc2OC)CC1 (stereo not drawn) | 108%
Cc1n[nH]c(C)c1CCN | 80%
CN1CCc2nc3sc4c(=O)[nH]c(=O)[nH]c4c3cc2C1 | 79%
Cc1ccccc1-n1c(/C=C/c2ccc(N(C)C)cc2)nc2ccccc2c1=O | 8% (active)

SMILES | survival
CCc1nc2ccccc2c(=O)n1-c1cccc(OC)c1 | 91%
COc1ccc(CN2CCN(C(=O)COc3ccccc3)CC2)c(OC)c1 | 184%
O=C(COc1cc(Cl)ccc1Cl)Nc1ccc(Cl)cc1C(=O)c1ccccc1 | 69%
CCOc1ccc(CN2C(=O)c3ccccc3Sc3ccc(C(=O)N4CCC5(CC4)OCCO5)cc32)cc1 | 74%
O=c1c2ccccc2nc(/C=C/c2ccccc2F)n1-c1cccc(O)c1 | 2% (active)
COc1ccc(C(c2c(O)c3ccccc3oc2=O)c2c(C)n(C)n(-c3ccccc3)c2=O)cc1 (stereo not drawn) | 57%
CCOC(=O)c1ccc(NC(=O)c2sc3nc4c(cc3c2N)N2CCC4CC2)cc1 | 68%
Cc1ccc(C(C)(C)C)c(OCC(=O)Nc2ccc(Cl)cc2C(=O)c2ccccc2)c1 | 66%
O=C1CC(=O)N(c2ccccc2)C(=O)N1c1ccccc1 | 90%
Cc1ccc(Cn2cccc(C(=O)Nc3ccc4c(c3)OCO4)c2=O)cc1 | 75%
Cc1cccc(-c2nc(CN3C(=O)CN=C(c4ccccc4)c4ccccc43)c(C)o2)c1 | -2% (active)
CC(C)NCc1ccc2c(c1)OCO2 | 76%
O=C1/C(=C\c2cc3c(cc2Cl)OCO3)N2CCC1CC2 | 87%
COc1ccc(NC(=O)CCc2nc(C3=CCN(Cc4cccc(C)c4)CC3)no2)c(OC)c1 | 91%
Cc1cccc(-n2nc(C)c3c2NC(=O)CSC3c2ccccc2Cl)c1 (stereo not drawn) | 43% (active)
Cc1c(C(c2ccc(F)cc2)c2c(O)c3ccccc3oc2=O)c(=O)n(-c2ccccc2)n1C (stereo not drawn) | 89%
COc1ccc(-n2c(/C=C\c3ccccc3F)nc3ccccc3c2=O)c(OC)c1 | 89%
Cc1ccccc1-n1nc(C)c2c1NC(=O)CSC2c1ccc(N(C)C)cc1 (stereo not drawn) | 43% (active)
Cc1oc(-c2ccccc2Cl)nc1CN1C(=O)CN=C(c2ccccc2)c2cc(Cl)ccc21 | 77%
CSc1ccc(/C=C/c2nc3ccccc3c(=O)n2-c2cccc(Cl)c2C)cc1 | 80%
O=C(COc1cccc(Cl)c1)N1CCN(CCc2ccncc2)CC1 | 47% (active)
CC(C)OC12Oc3ccccc3C=C1N1CCC2CC1 (stereo not drawn) | 80%
Cc1ccc(OCC(=O)N2CCN(CCc3ccncc3)CC2)cc1C | 53%
